Source: PubChem BioAssay (NCI)
Several values for one entry are separate records, joined by “and”; a condition that tells them apart may be missing. Equal entries are not always repeated. The panel holds about 79,000 compounds, 15% with a hit somewhere; the sample as a whole holds those more often. The source holds several records for some structures; these can differ, active in one and inactive in another. Activity calls are given as the source filed them. No stated cut-off is given here; in the data, active means growth inhibition above about 70%; inactive means the rest.

Legend:
[1] = NCI Yeast Anticancer Drug Screen. Data for the rad50 strain (AID 155);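 further: 0% = growth of vehicle-only cultures of the same strain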; settings: S. cerevisiae rad50 strain growth inhibition, stronger effect = higher value
In short: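 Relative growth inhibition (compound vs vehicle) was measured in yeast with a defined repair-gene alteration.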

[2] = NCI Yeast Anticancer Drug Screen. Data for the mec2-1 strain (AID 157); settings: S. cerevisiae mec2-1 strain, stronger effect = higher value
In short: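 mec2-1 yeast strain, carrying an alteration in DNA damage repair or cell cycle control, was exposed to compounds; growth inhibition was measured relative to vehicle-treated controls.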

[3] = NCI Yeast Anticancer Drug Screen. Data for the sgs1 mgt1 strain (AID 161);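 further: 0% = growth of cultures given vehicle only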; settings: S. cerevisiae sgs1 mgt1 strain, stronger effect = higher value
In short: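 This yeast growth screen uses a strain with defined DNA-repair lesions; compound-treated growth is compared with vehicle-treated growth.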

[4] = NCI Yeast Anticancer Drug Screen. Data for the cln2 rad14 strain (AID 165);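 further: 0% = growth equal to vehicle treated cultures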; settings: S. cerevisiae cln2 rad14 strain, stronger effect = higher value
In short: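 Yeast carrying cln2 and rad14 alterations (cell cycle control and DNA damage repair) were exposed to compounds. Growth inhibition was measured against vehicle-treated controls.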

[5] = NCI Yeast Anticancer Drug Screen. Data for the bub3 strain (AID 167); settings: S. cerevisiae bub3 mutant strain, stronger effect = higher value
In short: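 Screening used yeast with an engineered genetic alteration affecting cell cycle control. Compound-exposed cultures were compared with vehicle cultures, and reduced growth was taken as inhibition.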

[6] = NCI Yeast Anticancer Drug Screen. Data for the mlh1 rad18 strain (AID 175); settings: S. cerevisiae mlh1 rad18 strain growth inhibition, stronger effect = higher value
In short: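 Growth inhibition of the yeast strain was measured after compound exposure and expressed relative to vehicle-treated controls. The strain carries defined defects in DNA damage repair.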

[7] = at 5.0 µM (retest, dose inferred, filed as 0.5)
[8] = at 50.0 µM (retest, dose inferred, filed as 5.0)

Measured: growth inhibition

C[C@H]1CC[C@H]([C@@H](C)[C@H]2[C@@H](O)C[C@H]3[C@@H]4CC[C@H]5C[C@@H](O)CC[C@]5(C)[C@H]4CC[C@]23C)NC1
97% (active) and 60% (inactive): [4]; [8]
active: [1]; [8] 94% and 96% | [1]; at 50.0 µM 91.3% and 88.7% | [2]; [8] 98% and 99% | [2]; at 50.0 µM 91.8% and 85.7% | [3]; [8] 98% and 94% | [3]; at 50.0 µM 92.5% and 85.7% | [4]; at 50.0 µM 91% and 88.3% | [5]; [8] 98% and 92% | [5]; at 50.0 µM 92.1% and 89.3% | [6]; [8] 97% and 98% | [6]; at 50.0 µM 84.5% and 89.2%
inactive: [1]; [7] 32% and 5% | [2]; [7] 19% and 2% | [3]; [7] 23% and 4% | [4]; [7] 23% and 1% | [5]; [7] 24% and 0% | [6]; [7] 28% and -4%

CCCN(CCC)C(=S)N/N=C/c1ccccn1
active: [1]; [7] 99% | [1]; [8] 99% | [1]; at 50.0 µM 90.5% | [2]; [7] 99% | [2]; [8] 100% | [2]; at 50.0 µM 93.1% | [3]; [7] 98% | [3]; [8] 99% | [3]; at 50.0 µM 92.4% | [4]; [7] 98% | [4]; [8] 100% | [4]; at 50.0 µM 93.5% | [5]; [7] 99% | [5]; [8] 100% | [5]; at 50.0 µM 92.5% | [6]; [7] 99% | [6]; [8] 99% | [6]; at 50.0 µM 89.8%

CCCCN(CCCC)C(Cl)=Nc1ccccc1
active: [1]; at 50.0 µM 80.9% | [2]; at 50.0 µM 87.1% | [3]; at 50.0 µM 88.2% | [4]; at 50.0 µM 81% | [5]; at 50.0 µM 82.4% | [6]; at 50.0 µM 77.4%
inactive: [1]; [7] 35% | [1]; [8] 32% | [2]; [7] 29% | [2]; [8] 24% | [3]; [7] 31% | [3]; [8] 30% | [4]; [7] 17% | [4]; [8] 19% | [5]; [7] 33% | [5]; [8] 38% | [6]; [7] 39% | [6]; [8] 57%

O=S(=O)(CC(Cl)c1ccccc1)c1nc2ccccc2s1 (stereo not given)
inactive: [1]; [7] -7% | [1]; [8] -7% | [1]; at 50.0 µM 69.5% | [2]; [7] 2% | [2]; [8] 2% | [3]; [7] 9% | [3]; [8] 9% | [4]; [7] -14% | [4]; [8] -14% | [4]; at 50.0 µM 43.2% | [5]; [7] -30% | [5]; [8] -30% | [6]; [7] -13% | [6]; [8] -13% | [6]; at 50.0 µM 47%
active: [2]; at 50.0 µM 79.1% | [3]; at 50.0 µM 72.7% | [5]; at 50.0 µM 71.4%

Oc1cc2c3c(c1)c1cc4c(cc1c[n+]3CC2)OCO4
74% (active) and 39% (inactive): [4]; [8]
84% (active) and 60% (inactive): [5]; [8]
inactive: [1]; [7] 42% and 11% | [1]; at 50.0 µM -22.4% and 52% | [2]; [7] 36% and 10% | [2]; [8] 57% and 41% | [2]; at 50.0 µM -44.9% and 33.4% | [3]; [7] 64% and 33% | [3]; at 50.0 µM -5.25% and 50.9% | [4]; [7] 59% and 28% | [4]; at 50.0 µM 0.95% and 43.3% | [5]; [7] 63% and 23% | [5]; at 50.0 µM -36.8% and 31.2% | [6]; [7] 30% and 7% | [6]; [8] 65% and 57% | [6]; at 50.0 µM -30.6% and 53%
85% (active) and 63% (inactive): [3]; [8]
72% (active) and 56% (inactive): [1]; [8]

O=P(C(=S)NC1CC2C=CC1C2)(c1ccccc1)c1ccccc1 (stereo not given)
inactive: [1]; [7] 27% | [1]; at 50.0 µM 48% | [2]; [7] 7% | [2]; at 50.0 µM 51.1% | [3]; [7] 2% | [3]; at 50.0 µM 26.4% | [4]; [7] 12% | [5]; [7] -3% | [5]; at 50.0 µM 34.1% | [6]; [7] -31%
active: [1]; [8] 93% | [2]; [8] 94% | [3]; [8] 90% | [4]; [8] 85% | [4]; at 50.0 µM 73.4% | [5]; [8] 92% | [6]; [8] 90% | [6]; at 50.0 µM 86.7%

CC(=O)Oc1cccc2cccnc12
active: [1]; [7] 99% | [1]; [8] 99% | [1]; at 50.0 µM 99.2% | [2]; [7] 91% | [2]; [8] 100% | [2]; at 50.0 µM 99.3% | [3]; [7] 98% | [3]; [8] 100% | [3]; at 50.0 µM 89.2% | [4]; [7] 88% | [4]; [8] 99% | [4]; at 50.0 µM 98.8% | [5]; [7] 98% | [5]; [8] 100% | [5]; at 50.0 µM 99.2% | [6]; [7] 96% | [6]; [8] 99% | [6]; at 50.0 µM 98.1%

CCN(CC)CCNc1nc(NCCN(CC)CC)c2nc(-c3ccccc3)c(-c3ccccc3)nc2n1
active: [1]; [7] 91% | [1]; [8] 98% | [1]; at 50.0 µM 98.8% | [2]; [7] 84% | [2]; [8] 98% | [2]; at 50.0 µM 98.2% | [3]; [7] 95% | [3]; [8] 99% | [3]; at 50.0 µM 98.8% | [4]; [7] 76% | [4]; [8] 97% | [4]; at 50.0 µM 98% | [5]; [7] 92% | [5]; [8] 98% | [5]; at 50.0 µM 98% | [6]; [7] 92% | [6]; [8] 98% | [6]; at 50.0 µM 98.4%

OCC(O)C(O)C(O)C(/C=N/Nc1ccccc1)=N/Nc1ccccc1 (stereo not given)
inactive: [1]; [7] 2% | [1]; [8] -13% | [1]; at 50.0 µM 40.5% and 21.7% and 50.6% | [2]; [7] -2% | [2]; [8] -34% | [2]; at 50.0 µM -5.35% and -4.3% and 15.8% | [3]; [7] 2% | [3]; [8] -9% | [3]; at 50.0 µM 55.5% and 27.6% and 33% | [4]; [7] 5% | [4]; [8] -12% | [4]; at 50.0 µM 5.55% and -6.8% and -39.8% | [5]; [7] 5% | [5]; [8] 8% | [5]; at 50.0 µM -12.9% and -5.05% and -1.05% | [6]; [7] 20% | [6]; [8] 0% | [6]; at 50.0 µM 24.9% and 21.1% and 48.2%

COC(=O)C1c2cc3c(cc2C(OC2OC(C)C(OC)C(C)(OC)C2OC)CC1(C)O)C(=O)c1c(O)cc2c(c1C3=O)OC1OC2(C)C(O)C([N+](C)(C)[O-])C1O (stereo not given)
inactive: [1]; [7] 7% | [1]; [8] 65% | [2]; [7] 3% | [2]; [8] 8% | [2]; at 50.0 µM 61.4% | [3]; [7] -2% | [3]; [8] 27% | [3]; at 50.0 µM 65.8% | [4]; [7] 24% | [4]; [8] 39% | [4]; at 50.0 µM 47.6% | [5]; [7] -10% | [5]; [8] 31% | [6]; [7] -8% | [6]; [8] 57% | [6]; at 50.0 µM 54.5%
active: [1]; at 50.0 µM 70.4% | [5]; at 50.0 µM 74.8%

Fc1cccc(CSC(=S)Nc2ccc(F)c(F)c2)c1
active: [1]; [8] 99% | [1]; at 50.0 µM 99.6% | [2]; [8] 99% | [2]; at 50.0 µM 99.8% | [3]; [8] 99% | [3]; at 50.0 µM 99.7% | [4]; [8] 91% | [4]; at 50.0 µM 99.5% | [5]; [8] 95% | [5]; at 50.0 µM 99.7% | [6]; [8] 99% | [6]; at 50.0 µM 99.7%
inactive: [1]; [7] 12% | [2]; [7] 13% | [3]; [7] 10% | [4]; [7] -2% | [5]; [7] -2% | [6]; [7] 8%

Oc1ccccc1C=Nc1ccccc1N=Cc1ccccc1O
active: [1]; at 50.0 µM 85% and 81.4% | [2]; [8] 98% and 85% | [2]; at 50.0 µM 78.9% and 89% | [3]; [8] 76% and 91% | [6]; [8] 98% and 97% | [6]; at 50.0 µM 76.3% and 93%
67% (inactive) and 87.2% (active): [5]; at 50.0 µM
67.8% (inactive) and 91.3% (active): [3]; at 50.0 µM
68% (inactive) and 96% (active): [1]; [8]
52% (inactive) and 86% (active): [5]; [8]
inactive: [1]; [7] -16% and -2% | [2]; [7] -34% and -4% | [3]; [7] -12% and -1% | [4]; [7] 7% and -12% | [4]; at 50.0 µM 59.5% and 8.6% | [5]; [7] 14% and -3% | [6]; [7] -17% and -4%
39% (inactive) and 95% (active): [4]; [8]

CC1CP(c2ccccc2)(c2ccccc2)(c2ccccc2)OC1(C(=O)c1ccccc1)c1ccccc1 (stereo not given)
active: [1]; at 50.0 µM 93.9% | [2]; at 50.0 µM 99.3% | [3]; at 50.0 µM 99.3% | [4]; at 50.0 µM 98.9% | [5]; at 50.0 µM 98.8% | [6]; at 50.0 µM 99.2%
inactive: [1]; [7] -1% | [1]; [8] 9% | [2]; [7] 8% | [2]; [8] 7% | [3]; [7] -21% | [3]; [8] -1% | [4]; [7] -9% | [4]; [8] 2% | [5]; [7] -1% | [5]; [8] 11% | [6]; [7] -15% | [6]; [8] 29%

C=CCN(CC=C)C(CC(=O)C(C)(C)C)=NCC
inactive: [1]; [7] 0% | [1]; [8] -6% | [1]; at 50.0 µM -14.9% | [2]; [7] -7% | [2]; [8] 6% | [2]; at 50.0 µM -7.85% | [3]; [7] 0% | [3]; [8] -6% | [3]; at 50.0 µM -5.85% | [4]; [7] 1% | [4]; [8] 1% | [4]; at 50.0 µM 36% | [5]; [7] -3% | [5]; [8] 3% | [5]; at 50.0 µM -3.75% | [6]; [7] -11% | [6]; [8] 1% | [6]; at 50.0 µM -22.6%

CC(=O)Nc1nc([N+](=O)[O-])c(C(C)C)s1
inactive: [1]; [7] 4% | [1]; [8] 1% | [1]; at 50.0 µM 10.1% | [2]; [7] -2% | [2]; [8] 4% | [2]; at 50.0 µM 10.6% | [3]; [7] 3% | [3]; [8] 4% | [3]; at 50.0 µM -1.85% | [4]; [7] -6% | [4]; [8] -4% | [4]; at 50.0 µM 1.55% | [5]; [7] -3% | [5]; [8] 9% | [5]; at 50.0 µM -7.8% | [6]; [7] 5% | [6]; [8] 15% | [6]; at 50.0 µM 18.2%
